Common to all, as to assay type: functional
Test [1] concerns Plasmodium falciparum. Put plainly: GSK_TCMDC: Inhibition of Plasmodium falciparum 3D7 in whole red blood cells, using parasite LDH activity as an index of growth. Test compounds present at 2uM.
Test [2] relates to Plasmodium falciparum. Put plainly: GSK_TCMDC: Inhibition of Plasmodium falciparum Dd2 in whole red blood cells, using parasite LDH activity as an index of growth. Test compounds present at 2uM.
The subject of a further test is HepG2. Put plainly: GSK_TCMDC: Percent inhibition of human HepG2 cell line. Test compounds present at 10uM.

As to `Cc1cc(=NN=CC=Cc2ccccc2)c2ccc(F)cc2[nH]1`, the results for the Inhibition in the test with Plasmodium falciparum [1], in the test with Plasmodium falciparum [2] and with HepG2 were 100%, 30% and 14%, respectively.
As to `N=C(N)Nc1nc(-c2cccc(NCCCCCCCCON3C(N)=NC(N)=NC34CCCCC4)c2)cs1.O=C(O)C(F)(F)F`, the Inhibition in the test with Plasmodium falciparum [1] was 97%; in the test with Plasmodium falciparum [2], 42%; in the test with HepG2, 3%.
As for `COc1ccc2nc3cc(Cl)ccc3c(NCCc3ccccc3)c2c1.Cl`, the Inhibition in the test with Plasmodium falciparum [1] is 94%; in the test with Plasmodium falciparum [2], 82%; in the test with HepG2 it was 0%.
The matching figures for `Cc1ccc(C(=O)Nc2ccc(OC3CCN(CCC(C)C)C3)c(Cl)c2)cc1.O=C(O)C(F)(F)F` (configuration not stated): 83%, 38% and 63%.
For `CC(CN)OCn1cnc2c(N)ncnc21.Cl` (configuration not stated), in that order: 95%, 3% and 17%.
For `O=C(/C=C/c1ccc(Cl)c(Cl)c1)NCCCCCN1CCC(NC(=O)Nc2cccc(Cl)c2F)CC1`, in that order: 100%, 30% and 75%.
Consider `CN(Cc1ccccc1)C1CCCN(c2cc(NC(=O)c3cccs3)ccn2)C1.O=C(O)C(F)(F)F` (configuration not stated), for which the values for the Inhibition in the test with Plasmodium falciparum [1], with Plasmodium falciparum [2] and in the test on HepG2 were 88%, 90% and 2%, respectively.
Regarding `Cc1cccc2nc(-c3ccc(-c4cccc(CNCc5cccc(N)c5)c4)s3)[nH]c12.O=C(O)C(F)(F)F`, the results for the Inhibition with Plasmodium falciparum [1], in the test on Plasmodium falciparum [2] and with HepG2 were 100%, 85% and 15%, respectively.
The matching figures for `Cl.Nc1c2c(nc3ccc(NC(=O)Cc4ccccc4)cc13)CCCC2`: 100%, 0% and 9%.
With `CCCCCC(C)N/C(=N/c1cccc(Cl)c1Cl)Nc1ccc(C#N)cc1O` (configuration not stated), the Inhibition in the test with Plasmodium falciparum [1] stood at 100%; in the test on Plasmodium falciparum [2], 98%; with HepG2, 28%.
For `O=c1c(Br)ccccc1Br`, in that order: 94%, 41% and 98%.
The matching figures for `CC(C)CCN1CCC(Oc2ccc(NC(=O)c3ccsc3)cc2Cl)CC1.O=C(O)C(F)(F)F`: 89%, 81% and 19%.
For the compound `Cc1ccc(CNC(=O)[C@H](CC(C)C)Nc2cc(C)nc(Nc3ccccc3)n2)cc1.O=C(O)C(F)(F)F`, the Inhibition turned out to be 97% in the test on Plasmodium falciparum [1], 19% with Plasmodium falciparum [2] and 12% in the test on HepG2.
As to `COc1ccc(-c2cnc(N)c(-c3ccc(C(N)=O)cc3)c2)cc1OC`, the Inhibition in the test on Plasmodium falciparum [1] is 96%; in the test with Plasmodium falciparum [2], 98%; with HepG2, 11%.
For `Cc1cc(N[C@@H](CC(C)C)C(=O)NCCOc2ccccc2)nc(NCCc2ccccc2)n1.O=C(O)C(F)(F)F`, in that order: 94%, 29% and 13%.
For `CC(=O)Nc1ccc(S(=O)(=O)N2CCN(c3nc(NC4CCCC4)c4ccccc4n3)CC2)cc1`, the Inhibition in the test on Plasmodium falciparum [1] was 88%; with Plasmodium falciparum [2], 2%; in the test with HepG2, 7%.
The matching figures for `N=C(NCCCCCCNC(=N)NC(=N)c1ccc(Cl)cc1)NC(=N)c1ccc(Cl)cc1`: 98%, 99% and 10%.
The matching figures for `O=C(Nc1cccc(CN2CCCN(Cc3cccnc3)CC2)c1)c1cc2ccccc2s1.O=C(O)C(F)(F)F`: 92%, 28% and 15%.
The matching figures for `CS(=O)(=O)N1CC2(CCN(CCC(NC(=O)Nc3ccccc3)c3ccc(Cl)c(Cl)c3)CC2)c2ccccc21` (configuration not stated): 99%, 72% and 23%.
For `O=C(/C=C/c1ccc(C(F)(F)F)cc1)NCCCCCN1CCN(C(=O)Nc2ccc(F)c(Cl)c2)CC1`, the Inhibition in the test on Plasmodium falciparum [1] was found to be 89%; with Plasmodium falciparum [2] it was 0%; in the test on HepG2, 35%.
For `CCC[C@@H]([C@@H](CC1CCCCC1)C(=O)N[C@H](C(=O)Nc1nccs1)C(C)(C)SC)N(O)C=O`, in that order: 97%, 98% and 51%.
On to `COc1ccc2nccc([C@@H](O)CN3CCC(NCc4cc5ccccc5o4)CC3)c2c1.O=C(O)C(=O)O`, for which the Inhibition in the test on Plasmodium falciparum [1] is recorded as 96%; in the test on Plasmodium falciparum [2], 72%; in the test with HepG2 it was 17%.
The matching figures for `Cc1cc(N)c2cc(NC(=O)c3ccc4ccccc4c3)ccc2n1.Cl`: 100%, 99% and 33%.
For `N#Cc1ccc2[nH]cc(CN3CCC4(CC3)CN(CCNCc3ccccc3)C(=O)CO4)c2c1.O=C(O)C(F)(F)F`, in that order: 98%, 0% and 0%.
The matching figures for `C=Cc1ccc(-c2c(C)[nH]c(C)c(Br)c2=O)cc1`: 98%, 96% and 0%.
Regarding `Cc1cc2ccc(/C=C/C(=O)NC3CCC(CCN4CCc5ccc(C#N)cc5CC4)CC3)cc2[nH]1.Cl` (configuration not stated), the Inhibition in the test on Plasmodium falciparum [1] is on record as 84%; with Plasmodium falciparum [2], 56%; in the test with HepG2, 19%.
The matching figures for `CCNc1cc(C(=O)N[C@@H](Cc2ccccc2)[C@H](O)CNCc2cccc(OC)c2)c(OC)c(N2CCCCS2(=O)=O)c1`: 97%, 96% and 11%.
Regarding `COc1cccc(C(=O)NCCc2cccc(Cl)c2)c1OCc1ccccc1`, the Inhibition is on record as 85% in the test on Plasmodium falciparum [1], 0% with Plasmodium falciparum [2] and 0% in the test with HepG2.
As to `CC(C)NCc1ccc(-c2cccc(NC(=O)c3cccc(C#N)c3)c2)cc1.O=C(O)C(F)(F)F`, the Inhibition with Plasmodium falciparum [1] was found to be 100%; with Plasmodium falciparum [2], 78%; with HepG2, 9%.
